Screens from PubChem BioAssay.
An excerpt weighted towards active compounds, which were near 12% of everything screened.
Shiga inhibitor: blocks Shiga toxin action in Vero cells; 9.2% of 290,000 active; Vero cells, Shiga toxin protein synthesis inhibition reporter; inhibition, % at 38.7 µM; AID 2315; in the data active = inhibition mostly above about 28%, no sharp cut-off; inactive = mostly below about 43%
Marburg entry inh: blocks Marburg virus binding to or entry into cells; Marburg virus pseudotyped entry inhibition, cell reporter; Potency, µM (titrated, usually from 37.8 µM), hits mostly inhibitors; 1.8% of 300,000 active; calls by dose curve; tested in HEK293 cells
CHX counter: counter-screen hit for Shiga toxin inhibitors, cycloheximide. cell reporter, cycloheximide protein synthesis inhibition counterscreen. max response, %. 12% of 300,000 active; in the data active = max response mostly above about 13%, no sharp cut-off; inactive = mostly below about 14%; note: read at 38.3 µM for the half of the compounds with a filed dose
LASV entry inh: inhibitors of Lassa virus binding or cell entry | Lassa virus pseudotype entry inhibition, cell reporter | Potency, µM (series often up to 37.9 µM), usual class: inhibitors | AID 540256 | 1.2% of 300,000 active; calls by dose curve; tested in HEK293 cells; note: nearly all actives have a fitted effect of over 50% in size
Large screens that a line does not name were inactive; ! = not active in a repeat.

CC(C)(C)OC(=O)NNC(=O)Nc1ccccc1C(F)(F)F	none
Cc1ccccc1NC(=O)COC(=O)CCC(=O)c1cccs1	none (no result: Shiga inhibitor, CHX counter)
CCOc1ccc(CNC(=O)C2CCN(S(=O)(=O)c3cn(C)cn3)CC2)cc1OC	none (no result: Shiga inhibitor, Marburg entry inh, CHX counter)
Cc1c(Cl)cccc1NC(=S)NC1CCN(Cc2ccccc2)CC1	Marburg entry inh 16µM, LASV entry inh inconclusive
C/C(=N\NC(=O)c1ccc(Cl)cc1)c1cccc(NC(=O)C(C)C)c1	Marburg entry inh inconclusive, CHX counter 17
O=C(Nc1ccc(N2CCCC2)c(Cl)c1)c1ccccc1[N+](=O)[O-]	CHX counter 26.8
COCCC1CCCCN1C(=O)c1ccc2nc(Cc3ccccc3F)oc2c1 (configuration not stated)	Shiga inhibitor 96.7, CHX counter 60.6
O=[N+]([O-])c1ccc(-c2cc(-c3ccc(Cl)cc3)n[nH]2)cc1	Shiga inhibitor 39.5, Marburg entry inh inconclusive
O=C(/C=C/c1ccc([N+](=O)[O-])cc1)Nc1cccnc1	Shiga inhibitor 112, Marburg entry inh inconclusive, CHX counter 43
COC(=O)c1ccc(NC(=O)CN(C)S(=O)(=O)c2ccc(Br)s2)cc1	none (no result: Shiga inhibitor, CHX counter)
O=C(Nc1ccc2c(c1)C(=O)NC2=O)c1ccccc1	none (no result: Marburg entry inh, LASV entry inh)
COc1ccc(S(=O)(=O)N2CCN(C(=O)c3ccccn3)CC2)cc1	none (no result: Shiga inhibitor, CHX counter)
O=C(COc1ccccc1F)Nc1ccc2c(c1)OCCO2	Shiga inhibitor 102.9, Marburg entry inh inconclusive, CHX counter 56.2, LASV entry inh inconclusive
C=CCNC(=O)COC(=O)c1ccc(Sc2nncn2C)c([N+](=O)[O-])c1	none (no result: LASV entry inh)
O=C(COC(=O)c1cc2ccccc2oc1=O)Nc1cccc(S(=O)(=O)N2CCCCCC2)c1	Shiga inhibitor 64.1, CHX counter 27.2, LASV entry inh inconclusive
Cc1sc(NC(=O)C2CCCCC2)c(C#N)c1-c1ccccc1	Shiga inhibitor 142.0, CHX counter 57.2
O=[N+]([O-])c1cccc(-c2nc3ccc([N+](=O)[O-])cc3[nH]2)c1	Marburg entry inh inconclusive
Cc1ccc(NS(=O)(=O)c2ccc(OCC(=O)NCC3CCCO3)cc2)cc1 (configuration not stated)	none
Cc1nn(CCOc2ccccc2)c(=O)n1-c1c(F)cccc1F	Shiga inhibitor 33, CHX counter 52, LASV entry inh inconclusive
O=C(NCc1ccc(Cl)cc1)c1cc2c(s1)-c1ccccc1SC2	Marburg entry inh inconclusive (no result: Shiga inhibitor, CHX counter)
Nc1cccc(-c2nc3cc(S(=O)(=O)c4ccc5oc(-c6cccc(N)c6)nc5c4)ccc3o2)c1	Marburg entry inh inconclusive, LASV entry inh inconclusive
Cc1ccc(C)c(NC(=O)CSc2nccn2Cc2ccco2)c1	Shiga inhibitor 53.8, CHX counter 23.9
Cn1c(/N=C/c2ccc3c(c2)OCO3)nc2ccccc21	none
O=c1[nH]c(SCCOc2cccc3ccccc23)nc2ccccc12	Marburg entry inh 2.8µM, LASV entry inh inconclusive
CC12Cc3cnoc3C=C1CCC1C2CCC2(C)C1CCC2(C)O (configuration not stated)	LASV entry inh inconclusive (no result: Shiga inhibitor, CHX counter)
CC1(C(=O)NCC2CC2)C=CC2(CCCCC2)N1C(=O)c1ccccc1 (configuration not stated)	Shiga inhibitor 49, CHX counter 66 (no result: Marburg entry inh, LASV entry inh)
CC(C)CC(CSc1ccc(Br)cc1)N1CCN(C)CCC1=O (configuration not stated)	Shiga inhibitor 90.0 (no result: Marburg entry inh, LASV entry inh)
Cc1c(Oc2ccc(C(F)(F)F)cc2[N+](=O)[O-])ccc2c3c(c(=O)oc12)CCC3	none
Cc1ccc(C(=O)Nc2nn(C)c3cccc(F)c23)cc1	Marburg entry inh inconclusive, CHX counter 18
O=C(Nc1ccc(-c2nc3cccnc3s2)cc1)c1ccc(Br)o1	Shiga inhibitor 53, CHX counter 47 (no result: Marburg entry inh, LASV entry inh)
O=C(Nc1nncs1)C1CC(=O)N(CCc2ccc(F)cc2)C1 (configuration not stated)	none
Cc1cc(C)n(-c2ccc(-n3ccnc3)nn2)n1	none
C/C(=N/NC(=O)CNC(=O)c1ccccc1F)c1ccc2c(c1)CCCC2	Marburg entry inh inconclusive
Cc1ccc(-n2c(C)nn(CC3CC3)c2=O)cc1	none
COc1ccc(C(=O)COC(=O)c2cc(-c3cccs3)nc3ccccc23)cc1	LASV entry inh 11µM (no result: Shiga inhibitor, CHX counter)
O=C(Nc1ccc(F)cc1)C1CCCCC1	none
COc1cccc(C(=O)OCC(=O)c2ccc(Br)s2)c1	Shiga inhibitor 88, CHX counter 53
CCc1cccc(NC(=O)CCNS(=O)(=O)c2ccc3c(c2)oc(=O)n3C)c1	none
CC1CCCCC1NC(=O)CCN1C(=O)C2C3C=CC(C3)C2C1=O (configuration not stated)	LASV entry inh inconclusive
COc1ccc(/C=N/NC(=O)c2ccc(O)cc2O)cc1CSc1ccccn1	Shiga inhibitor 64, CHX counter 40
CSc1ccc(NC(=O)NCc2ccccc2)cc1	Shiga inhibitor 91, CHX counter 44, LASV entry inh inconclusive
COc1cc(-c2nc3ccccn3c2/N=C/c2cc(OC)c(O)cc2Cl)ccc1O	Shiga inhibitor 22, Marburg entry inh inconclusive, CHX counter 30
O=C(N/N=C/c1ccoc1)c1ccc([N+](=O)[O-])cc1	LASV entry inh inconclusive
